Compound activity: PubChem BioAssay, The Scripps Research Institute Molecular Screening Center
TTR transcr act = TTR transcription activation, primary screen; SH-SY5Y TTR promoter Gaussia luciferase, luminescence; 100% = recombinant luciferase protein wells; activation, % at 16.7 µM; 92,000 compounds, 1.3% hits; AID 1117267;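 active means activation above the mean of all tested compounds plus 3 SD, cut at about 9.5% in these data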;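 further: cells exposed to compounds for one day before reading; 0% = median of all test compound wells on the plate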
HuH7 TTR inh = counter-screen for TTR activators: TTR transcription inhibitors in HuH7 cells. shares compounds with TTR transcr act. inhibition, % at 16.7 µM. AID 1117279. HuH7 TTR promoter-Gaussia luciferase reporter, luminescence. 1,100 compounds, 4% hits;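 active means average inhibition above the solvent-only control wells' mean plus 3 SD, cut at about 15% in these data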;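 further: 0% = cells with DMSO only and 100% = cells with inhibitor control FD; inhibitors lower well luminescence so higher value means more inhibition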
TTR act confirm = human TTR transcription activation, confirmation | activation, % at 16.7 µM | 1,100 tested, under 10 active | AID 1117280 | SHSY5Y TTR promoter Gaussia luciferase, luminescence; 100% = purified Lucia enzyme wells, no cells | shares compounds with TTR transcr act;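 active means mean activation above a set limit taken from the earlier primary screen, cut at about 11% in these data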;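 further: 0% = DMSO-treated cells and 100% = recombinant Lucia luciferase without cells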
An asterisk follows results filed as active. This is one part of a sample in which hits are shown more often than they occur.

SMILES	TTR transcr act	others
Brc1ccc(-c2csc(N3CCNCC3)n2)cc1	1
Cc1cccc(NC(=O)CN2CCN(C(=O)c3c(C)nn(Cc4ccccc4)c3C)CC2)c1C	1
CC1(C)CC(=O)C=C(c2ccc(Oc3ccccc3)cc2)C1	-3
CC(C)NC(=O)c1cc2n(n1)C(C(F)(F)F)CC(c1ccco1)N2 (configuration not stated)	0
CCCS(=O)(=O)NC(=O)C1(C)CCN(C(=O)c2cc(F)cc(F)c2)C1 (configuration not stated)	-1
COCCN(Cc1ccc(OC)cc1)c1c(C)nc2ccc(C(=O)NCCc3c[nH]c4ccccc34)cn12	0
COc1cc(NC(=O)c2cc(C)on2)cc(C(=O)Nc2cccc(C(F)(F)F)c2)c1	-1
Cn1c(CNC(=O)c2cccs2)n[nH]c1=S	0
Cc1ccc(N/C=C2\CCCCC2=O)c(C)c1	2
CCCN=C1N(CC)C[C@@H]2[C@@H]3C(=O)N(Cc4ccccc4)C(=O)[C@@H]3[C@](C)(C(=O)OC)N12	0
O=C(Cc1ccccc1)NCC(=O)OCC(=O)c1ccc(Cl)c([N+](=O)[O-])c1	46*	HuH7 TTR inh=-2;TTR act confirm=-1
COc1ccc(OC)c(CCNC(=O)CCc2nnc3ccc(N4CCOCC4)nn23)c1	1
COC(=O)C(C(=O)OC)c1ccccc1NS(=O)(=O)c1c(C)cc(C)cc1C	0
CC1=C(C(=O)N(C(C)C)C(C)C)CC(CC(=O)NCCCN(C)C)C(=O)N1CCCN1CCCC1=O (configuration not stated)	1
COc1ccc(NC(=O)c2cccc([N+](=O)[O-])c2)cc1	3
Cc1ccc(OCC(=O)NC(=S)Nc2ccc(Br)cn2)cc1	20*	HuH7 TTR inh=-10;TTR act confirm=-1
Cc1ccc(OCCC(=O)N2CCN(c3ccc(O)cc3)CC2)cc1	1
Cc1ccc(NC(=O)CCn2ccc([N+](=O)[O-])n2)nc1	29*	HuH7 TTR inh=8;TTR act confirm=1
C[C@@H]1COc2cc(N3CCSCC3)ccc2S(=O)(=O)N1C	-1
O=c1[nH]c(=S)[nH]c2c1C(c1ccc(Cl)cc1)OC(C1CCCCC1)C2 (configuration not stated)	-1
COc1ccc2[nH]c3c(N4CCc5ccccc5C4)ncnc3c2c1	-6
O=C(Cn1ccc(C(F)(F)F)n1)N/N=C/c1cccs1	-1
CNC12CCc3cc(OC)c(OC)c(c31)-c1cc3c(cc1C2)OCO3 (configuration not stated)	0
O=C(Nc1c(Br)cc2c(c1Br)Cc1ccccc1-2)C(Cl)Cl	-1
Cc1ccccc1OCCC(=O)Nc1ccc(S(=O)(=O)N2CCCC2)cc1	-4
SMILES	TTR transcr act	others
Cn1nnnc1SCC(=O)N1CCCc2ccccc21	2
O=C(CSc1nc2ccccc2n1-c1ccccc1)NCC1CCCO1 (configuration not stated)	2
CC(NC(=O)[C@H](C)NC(=O)c1ccco1)c1ccc(S(N)(=O)=O)cc1 (some centres not stated)	-1
COc1cc(/C=C2/C(=N)N3OC(C)=CC3=NC2=O)ccc1OCCOc1ccc(C)cc1	2
C/C(=N\NC(=O)Cc1cccn1C)c1ccc2ccccc2c1	11*	HuH7 TTR inh=-20;TTR act confirm=0
COc1ccc(NC(=O)c2cc(C)on2)cc1OC	5
Cc1cccc(Nc2nc(N)c([N+](=O)[O-])c(N3CCN(C)CC3)n2)c1	1
COc1ccc(OC)c(N=C(C)C2=C(O)COC2=O)c1	0
CCOC(=O)C1CCN(S(=O)(=O)c2ccc3c(c2)NC(=O)CS3)CC1	11*	HuH7 TTR inh=-15;TTR act confirm=0
O=C(COc1ccccc1)N=C1SC2CS(=O)(=O)CC2N1c1ccccc1 (configuration not stated)	-1
COC(=O)c1cc(COC(=O)CNC(=O)c2cccc(C)c2)oc1C	-1
O=C(Nc1ccc(C(=O)N2CCOCC2)cc1)C1CCC1	1
CC(=O)Nc1cccc(C(=O)N(CCc2ccccc2)Cc2ccccc2)c1	-2
CC1(C)CC(=O)C=C(c2ccc(I)cc2)C1	2
CCOC(=O)c1ccc(NC(=O)CN2C(=O)NC3(CCCCCC3)C2=O)cc1	-1
CCn1c(=O)c([N+](=O)[O-])c(NCCc2ccc(OC)c(OC)c2)c2ccccc21	-2
Cc1cc(C)nc(SCC(=O)N/N=C/C=C/c2ccccc2)n1	14*	HuH7 TTR inh=-12;TTR act confirm=0
Cc1cc(Br)ccc1OCCNCc1ccccc1	-1
COc1ccc(NC(=O)CCC(=O)OCc2ccc([N+](=O)[O-])cc2)cc1	2
CCn1c(C)nc2cc(S(=O)(=O)N3CCCC3)ccc21	0
Cc1ccc([C@H]2C(C(=O)O)=CC[C@@H](c3cccc(C)c3)N2S(=O)(=O)c2ccc(C)cc2)cc1	4
O=C(NCc1ccccc1)NC12CC3CC(CC(C3)C1)C2	5
CC1=NN(c2nc(N)nc(/C(C#N)=C/c3ccc([N+](=O)[O-])o3)n2)C(C)(C)C1	-2
COc1cc(NC(=O)CCc2c(C)noc2C)c(C(=O)O)cc1OC	-2
COc1ccc(NC(=O)N2CCCC2C(=O)NCCc2ccccc2)cc1 (configuration not stated)	0
SMILES	TTR transcr act	others
CCN(CC)C(=O)C1=C(C)N(CCCN2CCCC2=O)C(=O)C(CC(=O)NCc2cccc3ccccc23)C1 (configuration not stated)	-1
O=C(NCc1cc(Cl)cc(Cl)c1)c1csc([C@@H]2C[C@H](O)[C@@H](CO)O2)n1	-2
O=C(NC(=S)Nc1ccccc1Cl)c1csnn1	13*	HuH7 TTR inh=-12;TTR act confirm=0
Cc1cccc(NC(=O)CN(CC2CCCO2)C(=O)c2oc3ccc(F)cc3c2C)c1C (configuration not stated)	7
Fc1ccccc1CSc1nnc(-c2cccs2)o1	-1
C[C@H]1CN([C@@H](C)CO)C(=O)CCCn2cc(nn2)CO[C@@H]1CN(C)S(=O)(=O)c1ccc(Cl)cc1	3
Nc1nnnn1/N=C/c1cc(Br)ccc1O	12*	HuH7 TTR inh=-17;TTR act confirm=0
O=C(COC(=O)/C=C/c1ccc(Cl)cc1)NC1CCCC1	3
Cn1ccc2c(-c3ccc(C(=O)O)cc3)cc3c(c21)C1CCC3C1 (configuration not stated)	12*	HuH7 TTR inh=-12;TTR act confirm=0
CCCc1c(C(=O)NNc2ccccc2OC)cnn1-c1ccccc1	12*	HuH7 TTR inh=-9;TTR act confirm=0
O=C1OCc2ccc(NC(=O)C3CC3)cc21	21*	HuH7 TTR inh=-6;TTR act confirm=0
CCOC(=O)[C@H]1[C@H]2COc3ccccc3[C@@H]2N2C(=O)c3ccc(C)cc3NC(=O)[C@@]12C	-1
Oc1ccccc1NCC(O)Cn1ccc2ccccc21 (configuration not stated)	11*	HuH7 TTR inh=5;TTR act confirm=-1
COC(=O)CSc1ccccc1C(=O)OC	19*	HuH7 TTR inh=-13;TTR act confirm=1
CC1(C(=O)NS(=O)(=O)c2cccc(C#N)c2)CCN1C(=O)c1ccco1 (configuration not stated)	1
O=C1NC[C@H](CC2CCCCC2)N(CCc2cccc(F)c2)C1=O	-2
Cc1cc(C(=O)NCCCn2ccnc2)cs1	0
